Measured values published in the supplement of paper PMC9694430.

Each molecule was assayed on LOC_OS03G12390-cb001 (assay: thermal shift delta Tm vs DMSO control; higher = stronger stabilization (binding)). Details: 12.5 µM; protein concentration 2 µM.
How it was run: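 Purified, E. coli-expressed rice kinase domain constructs were tested by differential scanning fluorimetry in 96-well plates: 19.5 μl of 2 μM kinase in 100 mM potassium phosphate pH 7.5, 150 mM NaCl, 10% glycerol, 5 × SYPRO Orange, plus compound in DMSO. Fluorescence was read from 25°C to 95°C at 0.05°C/s. Melting temperatures came from Boltzmann fits, and the shift is the triplicate mean relative to protein with DMSO alone.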

SMILES	thermal shift delta Tm
COc1cc(OC)cc(-c2cc3cnc(N)nc3nc2NC(=O)NC(C)(C)C)c1	0.31 °C
COc1cc2nccc(Oc3ccc(NC(=O)C4(C(=O)Nc5ccc(F)cc5)CC4)cc3)c2cc1OC [Cabozantinib malate (XL184)]	0.1 °C
COc1ncc(-c2ccc3nccc(-c4ccnnc4)c3c2)cc1NS(=O)(=O)c1ccc(F)cc1F	0.76 °C
Cc1cc(C(C)Nc2ccccc2)c2nc(N3CCOCC3)cc(=O)n2c1 (stereo not drawn)	-0.12 °C
FC(F)(F)c1ccc(CNc2ccc(Cc3c[nH]c4ncc(Cl)cc34)cn2)cn1 [Pexidartinib (PLX3397)]	2.08 °C
NC(=O)c1ccc(N(C(N)=O)c2c(F)cccc2F)nc1-c1ccc(F)cc1F	-0.04 °C
NCC(=O)Nc1ccc(-n2nc(C(F)(F)F)cc2-c2ccc3c(ccc4ccccc43)c2)cc1	0.8 °C
CCn1c(-c2nonc2N)nc2c(C#CC(C)(C)O)ncc(OC[C@H]3CCCNC3)c21	-0.08 °C
Nc1cccc(S(=O)(=O)N2CCCN(S(=O)(=O)c3ccc4c(c3)OCCO4)CC2)c1	0.13 °C
C[C@@H]1COC(Nc2ccc3ncnc(Nc4ccc(OCc5nccs5)c(Cl)c4)c3c2)=N1 [Varlitinib]	0.13 °C
Cc1cc2c(F)c(Oc3ncnn4cc(OC[C@@H](C)OC(=O)[C@H](C)N)c(C)c34)ccc2[nH]1	-0.23 °C
CNC(=O)c1ccc(-c2cnc3ncc(Cc4ccc5ncccc5c4)n3n2)cc1F	-0.1 °C
CN(C)C/C=C/C(=O)Nc1cc2c(Nc3ccc(F)c(Cl)c3)ncnc2cc1O[C@H]1CCOC1 [Afatinib (BIBW2992)]	1.35 °C
O=c1cc(N2CCOCC2)oc2c(-c3ccc4c(c3)OCCO4)csc12	0.53 °C
C=CC(=O)Nc1cc(Nc2nccc(-c3c[nH]c4ccccc34)n2)c(OC)cc1N(C)CCN(C)C	5.75 °C
Nc1nccc(Oc2ccc3c(C(=O)Nc4cccc(C(F)(F)F)c4)cccc3c2)n1	-0.16 °C
CC(C)(C)c1nc(-c2ccc(NC(=O)Nc3cccc(C(F)(F)F)c3)c3ccccc23)c2c(N)nccn12 [kira6]	2.25 °C

SMILES	thermal shift delta Tm
COc1ccc(-c2cc3c(C)nc(N)nc3n([C@H]3CC[C@H](OCCO)CC3)c2=O)cn1	0.41 °C
O=C(O)c1cc(O)c2c(c1)[C@@H]([C@H]1c3cc(C(=O)O)cc(O)c3C(=O)c3c(O[C@@H]4O[C@H](CO)[C@@H](O)[C@H](O)[C@H]4O)cccc31)c1cccc(O[C@@H]3O[C@H](CO)[C@@H](O)[C@H](O)[C@H]3O)c1C2=O [Sennoside B]	0.74 °C
NC(=O)c1cnc2[nH]ccc2c1N[C@@H]1[C@@H]2CC3C[C@H]1C[C@@](O)(C3)C2	7.42 °C
C=CC(=O)Nc1cccc(Nc2nc(Nc3ccc(OCCOC)cc3)ncc2F)c1	6.16 °C
CCS(=O)(=O)Nc1ccc2c(c1)/C(=C(/Nc1ccc(CN3CCCCC3)cc1)c1ccccc1)C(=O)N2 [Hesperadin]	8.56 °C
COc1cc2c(cc1OC)[C@@H]1C(=O)c3ccc4c(c3O[C@@H]1CO2)C=CC(C)(C)O4 [Deguelin]	-0.38 °C
Cc1cc(Nc2cc(N3CCN(C)CC3)nc(/C=C/c3ccccc3)n2)n[nH]1 [ENMD-2076 L-(+)-Tartaric acid]	4.22 °C
Cc1ccc(NC(=O)c2ccc(CN3CCN(C)CC3)cc2)cc1Nc1nc(-c2cccnc2)cs1 [Masitinib (AB1010)]	0.28 °C
C=CC(=O)N1CC[C@@H](Oc2nc(Nc3ccc(N4CCC(N5CCN(C)CC5)CC4)cc3)c(C(N)=O)nc2CC)C1 [Naquotinib(ASP8273)]	9.13 °C
N#CC(=C(/N)Sc1ccccc1N)/C(C#N)=C(\N)Sc1ccccc1N	1.33 °C
COc1cc2/c(=N/c3ccc(Br)cc3F)nc[nH]c2cc1OCC1CCN(C)CC1 [Vandetanib (ZD6474)]	2.45 °C
O=C(Nc1cccc(C(F)(F)F)c1)c1cccc2cc(Oc3cc(CO)ncn3)ccc12	-0.09 °C
CS(=O)(=O)CCNCc1ccc(-c2ccc3ncnc(Nc4ccc(OCc5cccc(F)c5)c(Cl)c4)c3c2)o1 [Lapatinib]	1.17 °C
c1cn2cc(-c3ccc4cn[nH]c4c3)nc(Nc3ccc(N4CCOCC4)cc3)c2n1 [Entospletinib (GS-9973)]	3.99 °C
CS(=O)(=O)c1cccc(CNc2nc(Nc3ccc4c(c3)CCC(=O)N4)ncc2C(F)(F)F)c1	5.43 °C
CN1CCN(Cc2ccc(NC(=O)Nc3ccc(Oc4ccnc(N)n4)cc3)cc2C(F)(F)F)CC1	1.46 °C
